Test results as given in PubChem BioAssay (NCI).
About 83,000 compounds went through this panel and 20% of them were active in at least one assay; those are over-represented in the sample as a whole.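 A percent growth of 40 corresponds to 60% growth inhibition; 0 means no net growth; -100 means all cells died. Active threshold: below 10.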 Unmarked numbers belong to inactive results. Activity calls are given as the source filed them.

What follows are compounds tested on HL-60(TB) leukemia (assay: NCI-60 one-dose screen, 48 h (100 = growth as untreated, 0 = no growth, -100 = all killed)). Conditions: 10 µM unless noted.
`c1ccc(-c2cc3n4c(-c5ccccc5)nn(-c5ccccc5)c4cnc-3n2)cc1` gave a growth of 120%. `C/C(Cc1ccc(Cl)cc1)=C(\c1ccc(OCCN2CCCCCC2)cc1)c1ccc(OC(=O)C2CCCCC2)cc1` gave a growth of 17.6%. `COc1cc2c(c(OC)c1OC)CCC(c1cccc(C(=O)Nc3ccc([N+](=O)[O-])cc3)c1)O2` (stereo not given) showed a growth of 38.8%. `Cc1ccnc2c(NC(C)CCCN)cc(O)c(O)c12` (stereo not given) was tested, and the growth was 7.56% (active). For `COc1ccc(Oc2[nH]n(C3=Nc4ccccc4Sc4ccccc43)c(=O)c2C#N)cc1`, the growth was 112%. `CC(C)c1ccc(S(=O)(=O)NC(=O)NC2CCCC2)cc1` was tested, and the growth was 90.8%. `O=C(CN1C(=O)S/C(=C\c2ccccc2)C1=O)Nc1ncc(Cc2ccccc2Cl)s1` gave a growth of 95.1%. In the case of `O=[N+]([O-])c1ccc(N/N=C/c2cccc3ccccc23)nc1`, the growth was 26.4%. For `CCCCCc1cc[n+](CC(=O)c2ccc([N+](=O)[O-])cc2)cc1`, the growth was 102%. For `Cn1ccnc1C(=O)/C=C/c1ccc(CC(=O)Nc2ccc(S(F)(F)(F)(F)F)cc2)cc1`, the growth was -11.5% (active). `O=C1Nc2ccc(C(=O)O)cc2/C1=N/c1nnc(Sc2ccccc2)s1` gave a growth of 96.4%. For `CCC(C)N(c1ccc(Cl)cc1)c1nc(-c2ccc(Br)cc2)cs1` (stereo not given), the growth was 100%. In the case of `COc1cc(C(=O)/C=C/c2cccnc2Nc2ccc(Cl)cc2)cc(OC)c1OC`, the growth was -27.2% (active). With `NS(=O)(=O)c1ccc(NCC(=O)Nc2ccc(-c3nc4ccccc4s3)cc2)cc1` the growth was 33.4%. For `Cc1[nH]n(C(=S)Nc2nc3cc(Cl)c(F)cc3s2)c(=O)c1N=Nc1ccc(F)c(Cl)c1`, the growth was 127%. In the case of `CN1CCN(c2ccc3nc(/N=C/c4ccc5sc(-c6ccc([N+](=O)[O-])cc6)nc5c4)sc3c2)CC1`, the growth was 109%. For `CC(=O)C[n+]1ccccc1Sc1ccc(Cl)cc1`, the growth was 28.4%. For `CC(=O)OCC(=O)C1(O)C(C)CC2C3C=C(C)C4=Cc5c(cnn5-c5ccccc5)CC4(C)C3C(O)CC21C` (stereo not given), the growth was 14.7%. `CN(CCNc1ccc(C(=N)N)cc1)c1ccc(C(=N)N)cc1` gave a growth of 91%. Work on `O=C(CSc1nnc(-c2ccc(Cl)c(Cl)c2)n1-c1ccccc1)Nc1ccc(C(=O)/C=C/c2ccc(Cl)cc2)cc1` yielded a growth of 81.8%. In the case of `Cc1cccc([N+](=O)[O-])c1I`, the growth was 143%. `Cc1cc2c(cc1C)NC1=C(N2)OC(c2c3ccccc3cc3ccccc23)C1=O` (stereo not given) was tested, and the growth was 2.98% (active). `CCCCCCCCCCCCCC[n+]1ccccc1` was tested, and the growth was -70.3% (active). For `CCCc1n(Cc2ccc3ccccc3n2)cc[n+]1Cc1ccc2ccccc2n1`, the growth was -31.2% (active). Compound `CCOP1(=O)CC(C)=C(Cl)C(P(=O)(O)O)C1` (stereo not given) has a growth of 11.5%. Compound `O=C(Nc1ccc(-n2ccc3c(NC(=O)c4ccccc4)ncnc32)cc1)c1ccc(Cl)c(C(F)(F)F)c1` has a growth of 34.6%. Work on `O=C(N(c1ccccc1)c1ccccc1)n1cc(I)c2nc(Cl)nc(Cl)c21` yielded a growth of 22.9%. With `COc1cc2c(cc1OC)C1CCN3C(=O)CCC3N1CC2` (stereo not given) the growth was 126%. `O=C(c1ccccc1)N1N=C(c2ccccc2)CC1c1nnc2n(Cc3ccccc3)c(=O)c3c4c(sc3n12)CCCC4` (stereo not given) was tested, and the growth was 97.7%. In the case of `C=C1CC[C@@H]2[C@](C)(COC(C)=O)[C@H](OC(C)=O)CC[C@@]2(C)[C@@H]1CC(Nc1ccc(S(=O)(=O)Nc2nccs2)cc1)C1=CCOC1=O` (stereo not given in full), the growth was -20.9% (active). `Cn1c(COC(=O)N2CCCCC2)nc2c(N3CCOCC3)nc(-c3ccccc3)nc21` was tested, and the growth was -28% (active). `Cc1ccc2c(c1)Nc1ccc(C)cc1C2(C)C` was tested, and the growth was 81%. Compound `CC(=O)Nc1cccc(-n2c(=O)n(C3CC3)c(=O)c3c(Nc4ccc(I)cc4F)n(C)c(=O)c(C)c32)c1` has a growth of 27.1%. `OCc1cn(-c2ccc(Cl)cc2)nc1-c1ccc(O)cc1` gave a growth of 51.7%. For `COc1ccc(Nc2ccnc(NCCCNc3ccnc4cc(Cl)ccc34)n2)cc1`, the growth was -68.6% (active). `Cc1c(O)cc(-c2cnc(N/N=C/c3ccccc3)s2)c(O)c1C` showed a growth of 19.1%. `Cc1ccc(/C=C(\C#N)C(=O)Nc2ncc(Cc3cc(Cl)ccc3Cl)s2)o1` gave a growth of 22.5%. For `O=C(CCl)Oc1ccc(-c2ccccc2)c(Br)c1`, the growth was 105%. With `COc1ccc(C(=O)COc2ccc(/C=C3\COc4ccc(OC)cc4C3=O)cc2)cc1` the growth was 59.4%. `Cc1c(NCC(=O)Nc2nc3ccccc3[nH]2)c(=O)n(-c2ccccc2)n1C` showed a growth of 98.5%.
